Whole data set: some 68,000 sequences, median “fluorescence intensity (a.u.)” near 9,100, cut for the highest 2% near 16,000. Shown is part of a subset that was picked to be rich in the highest values.

For the assay, the target named is OsWRKY34 (Oryza sativa, UniProt Q0JBA9 1-250). Put plainly: protein-binding microarray (RPBM); PBS, 2% BSA, 51.3 ng/ul salmon testes DNA, 50 uM zinc acetate, 200 nM TF, 25 C, 1 h; high values mean tight binding. The following applies: protein: recombinant; tags: N-terminal polyhistidine and DsRed monomer fusion (pET32a); label: CyDye5-dUTP incorporated in the synthesized complementary strand; 3' TTTTT single-stranded linker to array surface; dsDNA, one strand shown. Summed up: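 The binding signal is fluorescence intensity per array feature (arbitrary units). Readings came from an Axon 4000B scanner after a washed, 2% BSA-blocked, double-stranded custom Agilent array had been incubated for 1 h at 25 °C with 200 nM protein and 50 µM zinc acetate. The protein was a Ni–NTA-purified transcription factor fused N-terminally to polyhistidine and DsRed, expressed in E. coli BL21-CodonPlus.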
Chain of OsWRKY34 (Q0JBA9 entry or part of it): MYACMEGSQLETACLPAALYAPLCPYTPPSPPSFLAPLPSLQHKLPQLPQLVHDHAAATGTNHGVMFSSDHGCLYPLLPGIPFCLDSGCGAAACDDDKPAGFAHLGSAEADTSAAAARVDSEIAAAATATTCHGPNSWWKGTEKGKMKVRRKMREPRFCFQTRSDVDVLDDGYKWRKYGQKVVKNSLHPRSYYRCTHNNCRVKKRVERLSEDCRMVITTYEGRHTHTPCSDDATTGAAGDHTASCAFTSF
In the case of “CGGCCGTCCGCCATCTGCAAAAGGTGTTTTTTCACATGCCCGGAGTCACCTAGTGCAG”, the binding signal is 8560 fluorescence intensity (a.u.). As for “CCTTTTTGTTGGTCTCTGTTCTTGGGTTGGGTTTTCAGTCCGGAGTCACCTAGTGCAG”, the binding signal is 20800 fluorescence intensity (a.u.). The figure for “CGGTGTTGGGATCGGGTTTGGAGGTGGTAAGGGTGGTGGTCGGAGTCACCTAGTGCAG” is 10600 fluorescence intensity (a.u.); for “CCTACACACGAAACCTCCGCGCCTCATCCGGGCTTCGCGACGGAGTCACCTAGTGCAG” it is 10600 fluorescence intensity (a.u.); for “ATCCAACCCAACTCCCGTTGCTTTTTGTTGGACCCACTTGCGGAGTCACCTAGTGCAG” it is 8110 fluorescence intensity (a.u.). With “AAAAGGCGTTTGCTTGTTTTTGCTGTGGGTTAATTCGCCTCGGAGTCACCTAGTGCAG”, the binding signal was 8090 fluorescence intensity (a.u.).

For the sequence “GTACACCGAAAGAAACCAACTCGTGTCCATCCATCCGTCTCGGAGTCACCTAGTGCAG”, the binding signal is 8070 fluorescence intensity (a.u.). The figure for “AGAATGGTCTTATATGTTGTGTAGTGGTGTGTGGGCGTGTCGGAGTCACCTAGTGCAG” is 8170 fluorescence intensity (a.u.). “CGGCTCGGCTCGGCTCGCGCGGCGGCGGCGGCGGGGCGGCCGGAGTCACCTAGTGCAG”: the binding signal was 8890 fluorescence intensity (a.u.).

As to “GCCCGTCTTCGTCCAGTTCCTGATCAGGTATGGTCCTTCTCGGAGTCACCTAGTGCAG”, the binding signal is 8060 fluorescence intensity (a.u.). “TTAATTATTTCTTGGTATTTGGGTTAAGGGTGGTTGTGCCCGGAGTCACCTAGTGCAG”: the binding signal was 12600 fluorescence intensity (a.u.). Regarding “CTGATTCATTATACTAGGAGGGGTGGGAGGGAGGGAGTACCGGAGTCACCTAGTGCAG”, the binding signal was 18800 fluorescence intensity (a.u.). As to “TTTCCCTGATCCTTTTCCTAACCCAGTGGCAGGCATCTTTCGGAGTCACCTAGTGCAG”, the binding signal is 9990 fluorescence intensity (a.u.). In the case of “GGATGGGCATGGAGGAGGTGCAGTGAGTGGAGCTGGAGGACGGAGTCACCTAGTGCAG”, the binding signal is 8730 fluorescence intensity (a.u.). The figure for “TCTACGCCGCCGGCGGCGGCGGCGGCGGCAACTGCGGCGCCGGAGTCACCTAGTGCAG” is 47800 fluorescence intensity (a.u.); for “GACTTTATATGTGACTTTTTTTTTAACTTTTTCATAATTTCGGAGTCACCTAGTGCAG” it is 9730 fluorescence intensity (a.u.); for “TTTTGCTTATCATATCATATATTTTCTAAGCTTGATTTTTCGGAGTCACCTAGTGCAG” it is 8050 fluorescence intensity (a.u.). Consider “TTCTTATTTGCAAGTATACTGTTTTGCTTTTCTCTCTAATCGGAGTCACCTAGTGCAG”, for which the binding signal was 9690 fluorescence intensity (a.u.).

On to “GCATACATCTCTACTACCTGCATCTCCATCTCAAATCAAACGGAGTCACCTAGTGCAG”, for which the binding signal is 10400 fluorescence intensity (a.u.).

Turning to “ACTGGCTTTGCTATGATCTTTTGCTATCGCCCAACCGTTACGGAGTCACCTAGTGCAG”, the binding signal is 8690 fluorescence intensity (a.u.). With “TCTCCTCCCTCGTTTCTCCTGACACGCTCTCATCCTACAACGGAGTCACCTAGTGCAG”, the binding signal was 8660 fluorescence intensity (a.u.). The figure for “CCTAAATGTTTGACACCGTTGACTTTTTTAAACATATTTGCGGAGTCACCTAGTGCAG” is 33000 fluorescence intensity (a.u.). Regarding “GCCCCAACCTCGTCGCTACCCGCGAGCCTCGGCTTATCGACGGAGTCACCTAGTGCAG”, the binding signal was 65100 fluorescence intensity (a.u.). “AGGTGGAGGCGCCGGTGTGGGTGGTGGAGCGGGAGGAGGTCGGAGTCACCTAGTGCAG”: the binding signal was 8610 fluorescence intensity (a.u.).

Turning to “CCTAGTCGGCTTCGCCTCCGCTTCCTCGTCTCGTCTCCCTCGGAGTCACCTAGTGCAG”, the binding signal was 8160 fluorescence intensity (a.u.). Take “GTTCCAGCCGCGTTTCCTCTCGCGGCGGCCTCGCCATTTCCGGAGTCACCTAGTGCAG”: the binding signal is 9070 fluorescence intensity (a.u.).

Take “GGGGAGTTGGGATTTTTGGCGATGTGGGTTTCGTACACCGCGGAGTCACCTAGTGCAG”: the binding signal is 9870 fluorescence intensity (a.u.). “GGGTTGGTCCGCGTTCTTGCCTCCTGGTTGGCCGATGTTTCGGAGTCACCTAGTGCAG”: the binding signal was 15700 fluorescence intensity (a.u.). On to “CGCGAGACAATCTAGCCGTTCTTCATTTTTTTCGCTTTCCCGGAGTCACCTAGTGCAG”, for which the binding signal was 9240 fluorescence intensity (a.u.). Turning to “TCACGCATCGGCGCCGCCCTCCGGCCAGCAGCGACTCGCCCGGAGTCACCTAGTGCAG”, the binding signal is 44600 fluorescence intensity (a.u.).

Turning to “TCATTCTTTTTCTCAATGTACTTGGATTTTTTTCATGTTTCGGAGTCACCTAGTGCAG”, the binding signal was 12200 fluorescence intensity (a.u.). With “TGATAGTGGTGGGGTGGTATTGGTCCTAGCTTTGTACTCCCGGAGTCACCTAGTGCAG”, the binding signal was 18700 fluorescence intensity (a.u.). In the case of “TTACACGCCTAATCATCGAAAACCTAATCTTATGCTTTCTCGGAGTCACCTAGTGCAG” it was 8790 fluorescence intensity (a.u.); in that of “GAGGAAACATCTATCCCGGTCAAAGCCTGAGCATGTACACCGGAGTCACCTAGTGCAG”, 8210 fluorescence intensity (a.u.). The figure for “TCCATCCCATTCCCGCCATCTCTGCATCTTCTTCTTCTTCCGGAGTCACCTAGTGCAG” is 9910 fluorescence intensity (a.u.); for “GTTGGGGAGCGCGGCGGGGCGTCGGAGGAGTTGACAGGAGCGGAGTCACCTAGTGCAG” it is 8910 fluorescence intensity (a.u.). Turning to “GGCGGGGCAGACGGAGGCCGACGGCTGCAGCGGGCTGGGGCGGAGTCACCTAGTGCAG”, the binding signal is 9010 fluorescence intensity (a.u.).

For “CTCTTGCTGTTTCCTTTGCTCTGTTTCCTCTGCCTGCGCCCGGAGTCACCTAGTGCAG”, the binding signal is 8760 fluorescence intensity (a.u.). With “GTTTCTTACCCATCTACTATGGCCTATTTAACCCTGCGCCCGGAGTCACCTAGTGCAG”, the binding signal was 11000 fluorescence intensity (a.u.). As to “GGTGTTAGCTTTAGGTTTTGGTGTTTGGTTGGGTAATTTTCGGAGTCACCTAGTGCAG”, the binding signal is 17300 fluorescence intensity (a.u.). In the case of “CTCTATACCATACGCCATCTCCATCATCTCTCGATCCATCCGGAGTCACCTAGTGCAG”, the binding signal is 11300 fluorescence intensity (a.u.). Turning to “TCTTCGGTTTACTTATGTCCTGGCTGGTTGGGAGGGGACACGGAGTCACCTAGTGCAG”, the binding signal is 19100 fluorescence intensity (a.u.). For the sequence “GGTGGTGTTGTTGGTGGTGCAGTTCTTGGAGTCACATGGTCGGAGTCACCTAGTGCAG”, the binding signal is 10300 fluorescence intensity (a.u.).

Regarding “CTCTCTCGCTTCTTCTCTGTGTGTGTGTTGCGTGGTGGGGCGGAGTCACCTAGTGCAG”, the binding signal was 23800 fluorescence intensity (a.u.). Turning to “CTCAACTCGGGATGACATTTGGGGTGTTTTTTTTTTGCAACGGAGTCACCTAGTGCAG”, the binding signal is 9820 fluorescence intensity (a.u.).

Turning to “ATGTGGTTTGGTGAGCGCCGCTGTGCCCACCTAACCCACACGGAGTCACCTAGTGCAG”, the binding signal is 27300 fluorescence intensity (a.u.). As for “TCCGGTTCGTTATTTTTATTTTTCTCAGGGAAAAAAAATCCGGAGTCACCTAGTGCAG”, the binding signal is 8060 fluorescence intensity (a.u.). In the case of “AGTATAACTTTTTTTTTGTCACTCTGTTATCTCACATCTGCGGAGTCACCTAGTGCAG” it was 8760 fluorescence intensity (a.u.); in that of “TTGTAGTCCGCTGCTTTCCCTTTCTTTTATCTTCTCTTTCCGGAGTCACCTAGTGCAG”, 8450 fluorescence intensity (a.u.). For “GGTGAGCTCTCTTTAATGCATATACACAGCAGCCTATTGCCGGAGTCACCTAGTGCAG”, the binding signal is 8440 fluorescence intensity (a.u.).

On to “TTGGGTTTAGGGCGGTAATTCGGTTGACCGCGATAGTTCACGGAGTCACCTAGTGCAG”, for which the binding signal was 12400 fluorescence intensity (a.u.). For “TTCTCCGCGCTGCAGTCCTCGCCACAACTCGTCGGCCGAACGGAGTCACCTAGTGCAG”, the binding signal is 11600 fluorescence intensity (a.u.). Regarding “AGACGGAGGAGGACAAGGACATAGGGGAGGAGGGGCGAGGCGGAGTCACCTAGTGCAG”, the binding signal was 9530 fluorescence intensity (a.u.). The figure for “GGTCAAATTCTCATTTTGCAATATCCCACAGCTAATTACACGGAGTCACCTAGTGCAG” is 9540 fluorescence intensity (a.u.). Consider “ATTATTTTTGGTTGTTCTATTTATTTTCTTAAAATAATTCCGGAGTCACCTAGTGCAG”, for which the binding signal was 11300 fluorescence intensity (a.u.).

These data come from PMC7819943, “Rice protein-binding microarrays: a tool to detect cis-acting elements near promoter regions in rice”.
